Results published in publication PMC4336329 (PLoS ONE, 2015).
The whole screen tested about 310,000 compounds, of which about 14,000 (4.5%) showed an effect of 50% or more. The effect is printed as a negative number. What follows is part of a selection rich in strong results, with near analogues and random picks from the rest.

The compounds below were run against human ether-à-go-go-related gene (hERG) potassium channel (human, UniProt Q12809) (assay: primary screen, population patch clamp on CHO cells stably expressing hERG; higher = less effect of the substance).
Sequence of human ether-à-go-go-related gene (hERG) potassium channel (Q12809 whole entry, looked up): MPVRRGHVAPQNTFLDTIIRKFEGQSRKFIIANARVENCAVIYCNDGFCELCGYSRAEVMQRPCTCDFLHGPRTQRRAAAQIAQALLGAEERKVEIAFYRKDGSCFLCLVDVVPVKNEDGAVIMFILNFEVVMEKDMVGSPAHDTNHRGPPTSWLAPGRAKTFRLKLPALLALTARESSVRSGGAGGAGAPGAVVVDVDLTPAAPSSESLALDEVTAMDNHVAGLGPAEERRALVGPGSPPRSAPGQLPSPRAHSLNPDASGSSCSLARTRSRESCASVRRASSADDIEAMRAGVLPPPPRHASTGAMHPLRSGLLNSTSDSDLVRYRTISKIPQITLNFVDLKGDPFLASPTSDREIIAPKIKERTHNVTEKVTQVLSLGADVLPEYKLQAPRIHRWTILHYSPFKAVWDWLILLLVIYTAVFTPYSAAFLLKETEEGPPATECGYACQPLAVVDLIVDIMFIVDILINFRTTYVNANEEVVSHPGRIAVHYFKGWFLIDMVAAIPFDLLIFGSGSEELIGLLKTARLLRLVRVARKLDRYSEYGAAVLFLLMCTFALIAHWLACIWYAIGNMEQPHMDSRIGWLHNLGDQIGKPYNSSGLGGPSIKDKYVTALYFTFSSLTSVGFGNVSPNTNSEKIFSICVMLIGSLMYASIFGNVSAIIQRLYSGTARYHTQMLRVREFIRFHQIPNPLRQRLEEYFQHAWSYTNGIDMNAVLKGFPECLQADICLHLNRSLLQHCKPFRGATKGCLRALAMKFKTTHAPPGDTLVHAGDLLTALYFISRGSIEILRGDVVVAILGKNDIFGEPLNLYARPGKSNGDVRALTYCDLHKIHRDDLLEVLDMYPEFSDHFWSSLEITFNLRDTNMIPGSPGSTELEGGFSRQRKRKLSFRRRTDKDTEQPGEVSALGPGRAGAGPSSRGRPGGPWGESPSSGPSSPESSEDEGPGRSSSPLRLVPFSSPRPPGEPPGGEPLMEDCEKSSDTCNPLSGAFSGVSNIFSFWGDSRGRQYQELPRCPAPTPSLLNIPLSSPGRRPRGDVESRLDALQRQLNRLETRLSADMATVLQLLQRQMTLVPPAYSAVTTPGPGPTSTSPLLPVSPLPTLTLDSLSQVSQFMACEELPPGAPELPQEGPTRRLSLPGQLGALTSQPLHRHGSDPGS
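Also: peak tail current of the secondary pulse compared with the same well before compound.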

Row | SMILES | hERG current change (%, negative = inhibition) at 10uM [%]
1 | CC(=O)c1sc(NC(=O)CCS(=O)(=O)c2ccccc2)nc1C | 8.51
2 | CCCCCCCCN=Cc1c(O)[nH]c(=O)[nH]c1=O | 4.9
3 | N=c1c(C(=O)NCC2CCCO2)cc2c(=O)n3ccccc3nc2n1Cc1cccnc1 (stereo not drawn) | -72.9
4 | CCOC(=O)C1C(=O)NC(N2CCN(c3ccccc3)CC2)=NC1c1ccco1 (stereo not drawn) | -5.81
5 | CCCCNC(=O)c1ccc(CS(=O)(=O)c2ccc(C)cc2)o1 | 15.1
6 | CC(=O)n1cc([C@@H]2C=C(C(=O)N3CCOCC3)O[C@H](OCCCCO)C2)c2ccccc21 | -51.6
7 | COn1c(-c2ccc(Cl)cc2)nc2ccc(Cl)cc21 | -4.56
8 | CS(=O)(=O)N1CCC(C(=O)Nc2cccc(C(F)(F)F)c2)CC1 | -14.2
9 | COCc1ccc(C(=O)NC2CCCN(Cc3ccccc3F)C2)o1 (stereo not drawn) | 11.2
10 | COc1ccc(CN2C3CCCC2CC(NC(=O)Nc2ccccc2)C3)cc1 (stereo not drawn) | -74.1
11 | Cc1ccccc1OCC(O)Cn1c(NCCN(C)C)nc2c1c(=O)n(C)c(=O)n2C (stereo not drawn) | -20.3
12 | CCOC(=O)c1c(NC(=O)c2cccs2)sc(C)c1C | 3.46
13 | O=C(CCC1CCN(C(=O)Cc2c(F)cccc2F)CC1)NC1CC1 | 11.9
14 | CSc1ccc(CN2CCc3c([nH]c4ccccc34)C2)cc1 | -52.7
15 | O=C(c1ccc2c(c1)OCO2)C1CCCN(Cc2cccc(C(F)(F)F)c2)C1 (stereo not drawn) | -20.5
16 | Cc1cc(C)c(C)c(S(=O)(=O)N2CCN(c3ncnc4ccccc34)CC2)c1C | -4.67
17 | CCOC(=O)c1nc(C)n(-c2ccc(Cl)cc2Cl)n1 | 8.75
18 | COc1ccc(CNC(=O)c2cc3c(=O)n4cccc(C)c4nc3n(CC3CCCO3)c2=N)cc1 (stereo not drawn) | -77.2
19 | CCN(CC)C(=O)C1CCCN(Cc2ccc3c(c2)OCO3)C1 (stereo not drawn) | 10
20 | Cc1cc2nc(N3CCN(C(=O)c4ccco4)CC3)sc2cc1C | 0.152
21 | CC1(C)CC(=O)c2ccc(OCc3ccc([N+](=O)[O-])cc3)cc2O1 | -57.7
22 | CCc1nnc(NC(=O)C2CC(=O)N(c3ccc4c(c3)OCCO4)C2)s1 (stereo not drawn) | 4.32
23 | Cc1ccnc(NC(=O)CC(c2ccccc2)c2ccccc2)n1 | 30.5
24 | CC(C)(C)C(=O)N1CCN(c2ccc(NC(=O)c3ccc([N+](=O)[O-])o3)cc2)CC1 | 10.2
25 | COc1ccccc1N(CC(=O)NC1CCCCC1)C(=O)CCC(=O)Nc1nccs1 | -2.17
26 | CCN(CC)CCCNC(=O)c1cc(-c2ccc(O)cc2)on1 | -37.3
27 | CN(C)CCCNc1c2c(nc3ccccc13)CCC2.Cl | -3.18

Row | SMILES | hERG current change (%, negative = inhibition) at 10uM [%]
28 | Cc1cc(C)c(OCCN(C)C)c(Cl)c1.O=C(O)C(=O)O | -21.1
29 | Clc1ccc2c(N3CCNCC3)ccnc2c1 | -41.9
30 | COc1ccc(OCC(=O)NS(=O)(=O)c2ccccc2)cc1 | 15.3
31 | CC1CCCCN1C(=O)c1cc2nc(-c3ccccc3)cc(-c3ccccc3)n2n1 (stereo not drawn) | -14.5
32 | O=C(Nc1ccc(N2CCOCC2)nc1)c1ccc(Cl)cc1 | -11.5
33 | COc1nnc(-c2ccc(N3CCOCC3)c(NC(=O)c3ccc(C)cc3)c2)c2ccccc12 | -68.9
34 | N#C/C(=N\Nc1ccccc1)C(=N)N1CCOCC1 | -7.71
35 | CN1CCN(c2oc(COc3ccc(-c4ccccc4)cc3)nc2C#N)CC1 | -19
36 | Cc1cc(S(=O)(=O)NC(C)C)ccc1OCC(=O)N1CCN(Cc2ccc3c(c2)OCO3)CC1 | -27.6
37 | Cc1ccc2[nH]c(=O)c(CN(CCc3ccccc3)Cc3nnnn3CC3CCCO3)cc2c1 (stereo not drawn) | -16
38 | COc1ccc(OC)c(/C=N/NC(=O)Cc2nc3ccccc3[nH]2)c1 | 5.63
39 | CCN1CCCC1CNC(=O)c1ccc(Sc2ccc(F)cc2)c([N+](=O)[O-])c1 (stereo not drawn) | -66.5
40 | O=C(Cc1cn2ccsc2n1)Nc1nc2c(s1)CCCC2 | -0.221
41 | CCn1c(SCC(=O)NNC(=O)c2ccc(C)cc2)nnc1-c1ccncc1 | -0.879
42 | CC(NC(=O)c1ccccc1)c1nc2ccccc2n1Cc1ccc(C#N)cc1 (stereo not drawn) | -68.6
43 | c1csc(C2C3=C(Nc4ncnn42)c2ccccc2OC3)c1 (stereo not drawn) | 11.4
44 | CC(=O)N(CN1C(=O)C2CC=CCC2C1=O)c1cccc(Cl)c1 (stereo not drawn) | -5.31
45 | CCN(CC)CCOC(=O)c1cccc(Br)c1.Cl | -40.6
46 | CCOc1ccc(-c2nc(N)ncc2Oc2ccc(OC)cc2)c(O)c1 | -2.1
47 | COc1ccc(CSCCc2n[nH]c(=S)n2-c2ccccc2)cc1C | 0.99
48 | CCOC(=O)c1ccoc1CSCc1ccc(C(=O)OC)o1 | 5.24
49 | CNCCc1c[nH]c2ccc(O)cc12.O=C(O)C(=O)O | 17.7
50 | CN1CCc2c(sc3nc(NN)n(-c4ccc(Cl)cc4)c(=O)c23)C1 | 14.6
51 | CN(CCOc1ccccc1)C(=O)c1ccc(N2CCCC2)c([N+](=O)[O-])c1 | -27.5
52 | CCC(C)NC(=O)C1CCN(CCCc2ccccc2)CC1.O=C(O)C(=O)O (stereo not drawn) | -1.26
53 | CCN(CC1CCCN(CCc2cccc(OC)c2)C1)C(=O)C=C(C)C (stereo not drawn) | -61.1
54 | Cn1cnc(S(=O)(=O)Nc2ccccc2C(=O)NCC2CC2)c1 | 13.7
